# This is a sample that favours compounds with a hit; in the whole collection about 3.2% have one here.
# ALOX15 inhib – inhibitors of human 15-lipoxygenase (ALOX15); purified 15hLO-1, xylenol orange hydroperoxide absorbance; Potency, µM (doses to about 57.1 µM), for the others: at the top dose activity change, negative = inhibition, actives largely listed as inhibitors; P16050; AID 887; 74,000 tested, 1.4% active; also: % is scaled to controls: 0 for no effect and ±100 for the full control effect; nearly all actives have a fitted effect of over 55% in size
# Target sequence (P16050 whole entry, looked up): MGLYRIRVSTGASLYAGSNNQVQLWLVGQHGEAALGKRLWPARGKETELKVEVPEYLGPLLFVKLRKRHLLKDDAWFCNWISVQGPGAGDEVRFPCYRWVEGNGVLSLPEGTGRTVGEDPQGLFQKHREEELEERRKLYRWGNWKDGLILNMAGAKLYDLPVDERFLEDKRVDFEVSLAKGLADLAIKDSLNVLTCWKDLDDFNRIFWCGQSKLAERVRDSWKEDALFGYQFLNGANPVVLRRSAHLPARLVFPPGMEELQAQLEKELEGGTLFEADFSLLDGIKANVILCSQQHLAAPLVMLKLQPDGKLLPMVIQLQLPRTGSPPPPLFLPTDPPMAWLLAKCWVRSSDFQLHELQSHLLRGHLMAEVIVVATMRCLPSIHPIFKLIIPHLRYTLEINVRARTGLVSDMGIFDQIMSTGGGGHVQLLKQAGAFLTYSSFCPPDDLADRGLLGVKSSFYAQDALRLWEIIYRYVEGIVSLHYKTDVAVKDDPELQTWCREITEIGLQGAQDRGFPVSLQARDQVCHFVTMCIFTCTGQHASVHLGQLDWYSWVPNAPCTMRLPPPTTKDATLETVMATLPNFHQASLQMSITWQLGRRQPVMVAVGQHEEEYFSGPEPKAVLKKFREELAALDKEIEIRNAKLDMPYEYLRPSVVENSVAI
#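 Quantitative HTS in 25 mM Hepes pH 7.5 containing 0.01% Triton X-100: human 15hLO-1 at 40 nM, arachidonic acid at 50 uM, 6 min turnover. Product quantified via ferrous oxidation/xylenol orange, 573:405 nm absorbance ratio.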
# ALOX15B inhib – blocks human 15-lipoxygenase 2 activity; O15296; 110,000 tested, 0.56% active; purified 15hLO-2, xylenol orange hydroperoxide absorbance; Potency, µM (series often up to 57.1 µM), without a hit: top-dose activity change, negative = inhibition, actives largely listed as inhibitors; AID 881; also: % is scaled to controls: 0 for no effect and ±100 for the full control effect; nearly all actives have a fitted effect of over 60% in size
#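 Purified human 15hLO-2 (50 nM final) preincubated with compounds 15 min at room temperature in 25 mM Hepes pH 7.5, 0.01% Triton X-100, then 45 uM arachidonic acid added for 90 min; hydroperoxide detected via ferrous/xylenol orange, 573/405 nm absorbance ratio.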
# ERK AVP inh – blocks ERK signaling stimulated by vasopressin | Potency, µM (top dose mostly 57.5 µM), inactives show at the top dose activity, negative = inhibition, most hits filed as inhibitors | HEK293-V1b, vasopressin-stimulated pERK AlphaScreen | 72,000 tested, 0.99% active; also: % is scaled to controls: 0 for no effect and ±100 for the full control effect; nearly all actives have a fitted effect of over 55% in size
#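 HEK293 cells stably expressing V1b receptor, seeded overnight in 1% FBS, were treated with compounds for 30 min at 37C, then stimulated 5 min with 25 nM vasopressin; phospho-ERK read by AlphaScreen SureFire after lysis.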
# CRE Fsk mod – CRE-bla signaling modulation under forskolin stimulation; CHO CRE-bla reporter (cAMP response element driving beta-lactamase), forskolin EC10, beta-lactamase ratio; 71,000 tested, 2.5% active; Potency, µM (top dose mostly 38.2 µM), inactives show at the top dose activity change, negative = inhibition, most hits filed as activators; active = well fitted activation curve with a large enough effect in the signal ratio, with a control signal flat, not every such curve was filed as active; inconclusive = small, poorly fitted or top-dose-only effect, or effect the other way, or a change in a side signal; the % refers to the signal ratio; also: % of control where 0% means no effect
#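 Modulation of forskolin signalling: compounds in titration series added with EC10 NKH 477 to CHO cells carrying a CRE-driven beta-lactamase reporter, 3 h, 37C. CCF4 FRET ratio (460/530 nm, ex 405 nm) gives %activity and AC50.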
# The depositor's hits bear a star; ? = inconclusive; · = not tested or not shown; [ ] = remark or other dose. Unless noted, calls follow the shape of the dose curve; as a rule, active = well fitted inhibition curve with a large enough effect; inconclusive = small, poorly fitted or top-dose-only effect; inactive = no such curve, though single readings can be large or run the other way. Potency is read from the fitted curve at half-maximal effect.
SMILES,ALOX15 inhib,ALOX15B inhib,ERK AVP inh,CRE Fsk mod
COc1cccc(-n2c(SCC(=O)Nc3cc(C)on3)nc3c([nH]c4ccccc43)c2=O)c1,-22.0%,·,·,3.98µM*
COc1cccc(-c2nn(C)c3sc(C(=O)N4CCOCC4)cc23)c1,6.2%,-0.2%,3.6%,10µM*
O=C(NCCc1cn2ccsc2n1)c1cccs1,-19.1%,-0.8%,·,12.6µM*
CCCn1c(-c2ccc(F)cc2)nc2c(N3CCCN(Cc4ccccc4)CC3)nc(C)nc21,7.1%,26.2%,-24.6%,1.3%
Cc1cc2n(n1)C(c1ccccc1Cl)Nc1ccccc1-2 (configuration not stated),-2.8%,10.4%,-23.4%,12.6µM*
CCCOCCOC(=O)c1[nH]c2c(c1C)C(=O)CC(c1cc(OC)ccc1OC)C2 (configuration not stated),-7.8%,·,-26.6%,2.51µM*
O=C(Nc1ccc(Cl)cc1)Nc1ccc2c(c1)N1CCN=C1S2,-0.7%,32.7%,31.6µM*,?
Cc1nc(SCC(=O)NCC2CCCO2)c2oc3ccccc3c2n1 (configuration not stated),10.2%,-11.7%,-20.6%,10µM*
CCOC(=O)CSc1nc2c(c(=O)n1-c1ccc(OC)cc1)SCC2,-0.4%,-3.0%,·,?
CC(=O)OC1CC[C@]2(C)C(CC(OC(C)=O)[C@@]3(C)C4=CC(=O)OC(c5ccoc5)[C@]4(C)CCC23)C1(C)C (some centres not stated),-3.2%,-10.8%,-10.5%,·
Cn1cc(C=C2C(=O)Nc3cccnc32)c2ccccc21,·,8.7%[0.0915 µM],·,·
C/C(=N\NC(N)=S)c1ccc[nH]1,2.9%[11.4 µM],-10.4%[11.4 µM],2.0%[11.5 µM],4.1%[7.6 µM]
CC(C)OC(=O)CN1C(=O)S/C(=C/c2ccc(N3CCCCC3)o2)C1=O,·,12.6µM*,·,·
O=C1S/C(=C/c2ccc(N3CCOCC3)o2)C(=O)N1Cc1ccc(F)cc1,·,1.26µM*,·,·
COC(=O)c1[nH]c2c(c1C)C(=O)CC(c1ccccc1)C2 (configuration not stated),-8.1%,-2.3%,-12.7%,1.58µM*
COc1cc(OC)c2c(OC)c(-c3ccc4c(c3)OCO4)c(=O)oc2c1,-15.7%,11.3%,2.6%,·
O=C(O)c1ccccc1NS(=O)(=O)c1cccc2ccccc12,1.8%,·,·,·
O=C1CC(Nc2ccc(N3CCOCC3)cc2)C(=O)N1c1cccc(C(F)(F)F)c1 (configuration not stated),?,20µM*,·,-0.2%
CN[C@@H]1NC(=O)c2ccccc2N1Cc1ccc(F)cc1,-2.9%[11.4 µM],-8.7%[11.4 µM],3.6%[11.5 µM],-1.6%[7.6 µM]
CCOc1cc(-c2cc(-c3ccccc3)nc(N)c2C#N)ccc1O,·,-19.3%,·,·
COc1ccc(-c2noc(CSc3nnc(-c4ccncc4)n3-c3ccc(F)cc3)n2)cc1OC,7.9%,0.8%,25.1µM*,?
COC(=O)c1ccc(C)c(NS(=O)(=O)c2ccc(OC)cc2)c1,6.1%[11.4 µM],4.6%,-5.8%,0.501µM*
COc1ccc(N2CCn3c2nc2c3c(=O)n(CCCc3ccccc3)c(=O)n2C)c(OC)c1,-9.5%,-9.1%,12.6µM*,-15.7%
O=C(Sc1nnc(-c2ccccc2)o1)N1c2ccccc2Sc2ccccc21,2.51µM*,·,-20.7%,?
Fc1ccc2nc3[nH]c4ccccc4c3nc2c1,-9.6%,-3.7%,?,7.94µM*
SMILES,ALOX15 inhib,ALOX15B inhib,ERK AVP inh,CRE Fsk mod
COC(=O)N1CCC2(CCN(Cc3ccccc3)CC2)CC1,0.5%,4.1%,-0.8%,4.3%
O=C(O)CCc1ccc(-c2ccccc2)[nH]1,-19.4%[11.4 µM],1.4%[11.4 µM],-6.8%[11.5 µM],1.9%[7.6 µM]
CN(C)c1ncc2ncc(=O)n(C)c2n1,-4.3%,-7.4%,-27.0%,?
Cc1cc(C)n2nc(SCc3nc4ccccc4[nH]3)nc2n1,4.5%,7.7%,·,0.794µM*
COc1ccc(NC(=O)N2CCC3(CC2)CCN(C(=O)c2ccco2)CC3)cc1,9.1%,3.3%,-17.5%,-9.1%
Cc1ccc(-c2[nH]nc3c2C(c2cccnc2)C(C#N)=C(N)O3)cc1 (configuration not stated),-12.1%,·,12.6µM*,?
C=CC1=C[C@@H](O)C2OC2C12OCCCO2 (some centres not stated),11.4%[11.4 µM],·,-16.8%[11.5 µM],·
Cc1ccc(N=Cc2sc(O)c3ccccc23)c(C)c1,·,-9.3%[11.4 µM],·,·
COc1ccccc1NC(=O)CSc1nnc(-c2ccccn2)n1Cc1ccco1,-2.4%,-14.8%,-21.9%,10µM*
CC(=O)N[C@@H]1C(O)OC(CO)C(O)C1O (some centres not stated),0.0%,1.7%,-14.2%,·
CSc1ccc(C2Nc3ccccc3-c3cc(C)nn32)cc1 (configuration not stated),-15.4%,17.9%,10.8%,19.7%
O=C(O)c1ccc(C(=O)O)c(C(=O)Nc2ccc3c(c2)Cc2ccccc2-3)c1,-3.3%[11.4 µM],-16.1%[11.4 µM],11.8%[11.5 µM],?
c1ccc(Cn2c(-c3cccs3)nc3nc4ccccc4nc32)cc1,-1.7%,-18.1%,-12.8%,5.7%
O=C(NC(NC(=S)Nc1ccccc1)C(Cl)(Cl)Cl)c1cccc(Cl)c1 (configuration not stated),·,25.1µM*,·,·
Oc1ccc(N2CCN(C(c3cccs3)c3nnnn3CCc3ccccc3)CC2)cc1 (configuration not stated),3.16µM*,?,19.3%,-7.7%
COc1ccc(OC)c(C2CC(=O)c3c([nH]c(C(=O)OC(C)C)c3C)C2)c1 (configuration not stated),-15.7%,7.7%,-25.7%,3.16µM*
COc1ccc2c(=O)c(C(=O)NCCc3ccc(OC)c(OC)c3)c[nH]c2c1,0.9%,-7.1%,-15.8%,12.6µM*
CC(C)(C(=O)O)c1ccc([C@@H](O)CCCN2CCC(C(O)(c3ccccc3)c3ccccc3)CC2)cc1,-5.4%,-1.1%,-27.1%,?
CC(=O)N1CCC2(CCCN(c3cccc(-c4ccccc4)c3)C2)CC1,-20.6%,3.2%,1.3%,?
CCOc1ccc(-c2nnc(SCC(=O)N(CC)CC)n2N)cc1,6.9%,4.0%,1.4%,37.7%
Cc1ccc(N=Cc2cccc(O)c2O)c(C)c1,6.31µM*,?,·,·
Cc1nc(N2CCN(c3ccccc3)CC2)c2c3c(sc2n1)CCC3,?,19.1%,0.3%,3.98µM*
C=C(C)C(N)=O,2.0%,-17.4%,16.3%,3.4%
N#CC1=C(N)Oc2n[nH]c(-c3ccccc3)c2C1c1cccnc1 (configuration not stated),-20.1%,-1.3%,24.3%,9.1%
Cc1cc(=O)c2c(O)c3c(O)cc(O)c4c5c(O)cc(O)c6c(O)c7c(=O)cc(C)c8c1c2c(c34)c(c65)c78,·,2.51µM*,·,·
COc1ccc(/C=N\NC(=O)O)cc1,5.3%[11.4 µM],5.1%[11.4 µM],0.9%[11.5 µM],0.0%[7.6 µM]
CSc1nc(N)c2ncn([C@@H]3O[C@@H](COP(=O)(O)OP(=O)(O)OP(=O)(O)O)[C@@H](O)[C@H]3O)c2n1,11.6%,9.5%,25.5%,0.2%
CCOc1ccc(-c2cc(CCCC(=O)NCCc3ccccc3)no2)cc1,·,1.9%,·,·
